Test [1] in a line: AP1 Signaling Pathway (AID 357).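 Note: ME-180 reporter cells stimulated with EGF at its EC50 level; % is set by controls: 0 for no effect and ±100 for the full control effect.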 The conditions noted are these: ME-180 AP-1-bla reporter, EGF-induced, beta-lactamase ratio, 5 h; at 7.69 µM (top of the series) unless noted. The essentials:
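Cells are seeded overnight, exposed to compound titrations and an EC50 level of EGF for 5 hours at 37 °C, then loaded with CCF4 dye for 2.5 hours. Beta-lactamase activity under the AP-1 element is read as a blue/green ratio.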

Test [2] addresses Cytochrome P450 1A2 (Homo sapiens) (UniProt P05177). Kind of test: p450-cyp1a2 (AID 410; calls by dose curve; note: potency is the fitted concentration of half-maximal effect). In short, it runs like this:
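Luminescent demethylation readout: Luciferin-ME (100uM, equal to Km) turned over by 20nM CYP1A2 for 60 min at room temperature after NADPH regeneration addition, following 10 min compound preincubation. Normalization used 57 uM furafylline as full inhibition.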

Test [3] in a line: NFAT Signaling Pathway (AID 444).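 Note: carbachol stimulus at about its EC50 of 1 µM final; % is set by controls: 0 for no effect and ±100 for the full control effect.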 Particulars: Jurkat NFAT-bla M1, carbachol, beta-lactamase ratio, 5 h; at 7.69 µM (top of the series) unless noted. In short, it runs like this: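 Read-out: CCF4 FRET ratio (460 nm/530 nm) after 1 h RT dye loading, used for %activity and AC50 from titration series. Cells: Jurkat NFAT-β-lactamase/M1 line, treated with compound plus 1 uM carbachol for 5 h, 37 °C.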

The nature of test [4]: Stat Signaling Pathway (AID 446).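 Note: ME-180 cervical cancer cells given 40 pM IL-6 alongside compound; SIE-controlled beta-lactamase reporter measured as 460/530 nm FRET emission ratio; % is set by controls: 0 for no effect and ±100 for the full control effect.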 The conditions noted are these: ME-180 (cervical carcinoma) SIE beta-lactamase reporter, IL-6 stimulated, 5 h; at 7.69 µM (top of the series) unless noted. In short, it runs like this:
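FRET read-out (405 nm excitation, 460/530 nm emission) of a beta-lactamase reporter under a STAT-inducible element in ME-180 cervical carcinoma cells. Cells with compound receive 40 pM IL-6 for 5 h. Values are normalised to AC90 stimulation and AC90 JAK-inhibitor controls.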

Test [5] concerns the target Glucocorticoid receptor (Homo sapiens) (UniProt P04150). Kind of test: GR-GFP Redistribution (AID 450;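 active = compounds whose dose series gives a full or clear partial fitted curve of increased nuclear translocation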; note: potency is the fitted concentration of half-maximal effect). The conditions noted are these: U2OS GR-GFP nuclear translocation, laser cytometry, 2 h.
For test [6] the target is unchanged. As to the kind of experiment: GR-EFC Redistribution (AID 451; calls by dose curve; note: potency is the fitted concentration of half-maximal effect). Particulars: CHO-K1 GR-EFC translocation, beta-gal luminescence, 2 h. In short, it runs like this:
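Translocation of GR-ED fusion to nuclear EA restores b-gal, read by luminescence after 1 h room-temperature detection. Engineered CHO-K1 biosensor cells, 1,000/well, exposed 2 h at 37 C to titrations up to 46 uM final.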

For test [7], the target named is Mitogen-activated protein kinase 10 (Mus musculus) (UniProt Q61831). Kind of test: JNK3 AlphaScreen Assay (AID 530).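 Note: kinase came from lysate of stimulated human HepG2 cells; signal reports phosphorylation of biotinylated GST-cJun 1-79 at Ser73 with 10 µM ATP; % is set by controls: 0 for no effect and ±100 for the full control effect.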 The essentials: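 qHTS titrations with 15 min compound pre-incubation before adding ATP (10 uM final). Read-out: AlphaScreen of Ser73-phosphorylated biotin-GST-cJun using HepG2 lysate JNK3 activated by IL-1β and TNFα.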
In test [8] the target is 3',5'-cyclic-AMP phosphodiesterase 4B (Homo sapiens) (UniProt Q07343). As to the kind of experiment: qHTS Assay for Inhibitors of PDE-IV (AID 607; active = well fitted activation curve with a large enough effect in the main read-out, with a control signal flat, not every such curve was filed as active; note: % of control where 0% means no effect). In short, it runs like this: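 Cell-based read-out of cAMP via a modified cyclic nucleotide-gated channel and membrane potential dye (535/590 nm) in HEK293 cells expressing PDE4 endogenously. Compounds tested up to 22.9 uM final; 100 uM RO 20-1724 reference.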
Chain of 3',5'-cyclic-AMP phosphodiesterase 4B (Homo sapiens) (Q07343 whole entry, looked up): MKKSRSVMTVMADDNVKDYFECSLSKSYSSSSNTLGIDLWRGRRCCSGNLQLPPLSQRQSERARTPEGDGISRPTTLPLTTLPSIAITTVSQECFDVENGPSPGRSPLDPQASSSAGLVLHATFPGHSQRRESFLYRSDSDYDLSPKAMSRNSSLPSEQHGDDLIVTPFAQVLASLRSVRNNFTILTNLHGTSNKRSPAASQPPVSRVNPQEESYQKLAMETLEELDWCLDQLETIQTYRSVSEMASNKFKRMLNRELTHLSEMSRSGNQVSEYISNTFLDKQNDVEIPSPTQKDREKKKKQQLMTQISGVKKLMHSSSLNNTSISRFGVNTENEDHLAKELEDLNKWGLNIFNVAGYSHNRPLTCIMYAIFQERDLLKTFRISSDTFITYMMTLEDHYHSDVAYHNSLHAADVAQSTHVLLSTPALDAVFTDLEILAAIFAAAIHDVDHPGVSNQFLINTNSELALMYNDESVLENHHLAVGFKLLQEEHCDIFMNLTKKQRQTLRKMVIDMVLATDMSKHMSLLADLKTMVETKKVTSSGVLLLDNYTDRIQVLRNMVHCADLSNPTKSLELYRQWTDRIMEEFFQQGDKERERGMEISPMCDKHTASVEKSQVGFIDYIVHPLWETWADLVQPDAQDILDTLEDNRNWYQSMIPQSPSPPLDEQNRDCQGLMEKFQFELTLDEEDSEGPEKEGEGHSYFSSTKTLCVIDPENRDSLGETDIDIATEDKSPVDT
(In qHTS, concentration-response curves come from the screen itself.)

In test [9] the target is Cytochrome P450 3A4 (Homo sapiens) (UniProt P08684). Kind of test: qHTS Assay for Inhibitors and Substrates of Cytochrome P450 3A4 (AID 884; active = well fitted curve in the direction sought with a large enough effect; an effect the other way counts as inactive or inconclusive; note: potency is the fitted concentration of half-maximal effect; nearly all actives have a fitted effect of over 50% in size). The essentials:
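Luminescent readout of luciferin produced by CYP3A4 (20 nM) dealkylation of Luciferin-PPXE, 25 uM (its KM). NADPH-driven reaction ran 60 min at RT after 10 min compound preincubation; data scaled to 57 uM ketoconazole as 100% inhibition.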

For test [10] the target is unchanged. As to the kind of experiment: qHTS Assay for Activators of Cytochrome P450 3A4 (AID 885; active = well fitted curve in the direction sought with a large enough effect; an effect the other way counts as inactive or inconclusive; note: nearly all actives have a fitted effect of over 65% in size). The essentials:
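Luminescent readout of luciferin formed from 25 uM Luciferin-PPXE (KM level) by 20 nM CYP3A4 in 200 mM KPO4, with 60 min NADPH-driven reaction at room temperature after 10 min compound exposure. Ketoconazole (57 uM) defined 100% inhibition.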

Test [11] is described as follows: Confirmation and Secondary Assay for Modulators of Hemoglobin Beta Chain Splicing at IVS2 705 locus (AID 930; active = well fitted curve in the direction sought with a large enough effect; an effect the other way counts as inactive or inconclusive;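 note: HeLa cells stably expressing the EGFP-705 splicing reporter; GFP fluorescence per well restored by corrected splicing of the IVS2-705 intron in EGFP; % of control where 0% means no effect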). In short, it runs like this:
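Read-out: total peak GFP fluorescence per well (488 nm excitation, 500-520 nm emission) by laser-scanning cytometry. Cells: HeLa EGFP-705 splicing reporter, 2 days compound exposure in Optimem/2% FCS.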

The nature of test [12]: qHTS Assay for Lipid Storage Modulators (AID 1519; calls by dose curve). Particulars: Drosophila S3 cells, BODIPY lipid droplet/cell ratio, laser cytometry, cells loaded with oleic acid; for activity change, negative = inhibition: at 57.5 µM (top of the series). In short, it runs like this: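 Cells seeded at 5,000 per well were treated with compounds over a concentration series and loaded with oleic acid (400 uM, as added). Lipid droplet fluorescence (488 nm excitation, 500-530 nm channel) was read by laser-scanning cytometry and normalized to 20 uM Triacsin C.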

Test [13] deals with Ubiquitin carboxyl-terminal hydrolase 1 (Homo sapiens) (UniProt O94782). As to the kind of experiment: Inhibitors of USP1/UAF1: Pilot qHTS (AID 504865; active = well fitted curve in the direction sought with a large enough effect; an effect the other way counts as inactive or inconclusive;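 note: rhodamine fluorescence freed from ubiquitin-rhodamine substrate followed over time; top concentration of the series differs between compounds; % is set by controls: 0 for no effect and ±100 for the full control effect; nearly all actives have a fitted effect of over 35% in size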). The essentials: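 1nM USP1/UAF1 + cpd, 15 min RT; start w/ Ub-Rho 150nM final; kinetic FL 480/540 nm, 6 reads q60 s. Buffer 50mM HEPES pH 7.8, 0.5mM EDTA, 1mM TCEP, 0.01% Tween-20, 0.1 mg/ml BSA.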
Chain of Ubiquitin carboxyl-terminal hydrolase 1 (Homo sapiens) (O94782 whole entry, looked up): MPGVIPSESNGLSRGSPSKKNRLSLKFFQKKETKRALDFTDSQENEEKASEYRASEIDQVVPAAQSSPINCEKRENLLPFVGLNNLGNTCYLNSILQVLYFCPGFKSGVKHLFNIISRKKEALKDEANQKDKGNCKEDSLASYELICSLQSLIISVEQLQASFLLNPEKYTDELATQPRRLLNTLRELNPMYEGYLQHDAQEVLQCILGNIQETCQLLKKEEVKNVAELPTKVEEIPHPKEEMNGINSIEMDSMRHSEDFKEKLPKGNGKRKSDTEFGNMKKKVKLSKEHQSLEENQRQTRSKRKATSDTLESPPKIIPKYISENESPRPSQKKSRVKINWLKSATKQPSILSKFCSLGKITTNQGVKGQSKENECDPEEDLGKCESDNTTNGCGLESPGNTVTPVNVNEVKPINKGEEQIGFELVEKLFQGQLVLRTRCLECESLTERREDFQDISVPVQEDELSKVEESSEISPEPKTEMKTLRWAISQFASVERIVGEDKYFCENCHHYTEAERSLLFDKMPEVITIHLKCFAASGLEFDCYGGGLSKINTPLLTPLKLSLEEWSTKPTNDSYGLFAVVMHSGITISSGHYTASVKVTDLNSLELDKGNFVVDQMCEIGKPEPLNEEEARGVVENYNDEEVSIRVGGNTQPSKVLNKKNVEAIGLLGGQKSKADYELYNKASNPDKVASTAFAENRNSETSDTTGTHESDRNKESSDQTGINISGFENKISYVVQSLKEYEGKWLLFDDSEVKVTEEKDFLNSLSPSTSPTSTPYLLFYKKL
A short description of test [14]: Primary qHTS for small molecule stabilizers of the endoplasmic reticulum resident proteome: Secreted ER Calcium Modulated Protein (SERCaMP) assay (AID 1508630; active = well fitted curve in the direction sought with a large enough effect; an effect the other way counts as inactive or inconclusive; note: % is set by controls: 0 for no effect and ±100 for the full control effect). In short, it runs like this:
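The SH-SY5Y reporter protocol was run at 3 concentrations up to 38.3 uM (primary) or 11 concentrations (follow-up): 16 h compound, 100 nM thapsigargin for 4 h, then extracellular luciferase luminescence.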

The target in test [15] is Lysosomal acid glucosylceramidase (Homo sapiens) (UniProt P04062). Kind of test: Glucocerebrosidase-p2 (AID 348; in the data active = potency below about 10 µM; note: potency is the fitted concentration of half-maximal effect). Particulars: purified GBA, blue fluorogenic substrate, 40 min. The essentials:
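Normal human glucocerebrosidase (0.2 nM) with blue fluorogenic substrate (80 uM final) in citrate/phosphate pH 5.9 with 10mM sodium taurocholate, 0.01% tween-20; 40 min RT, NaOH/glycine stop; fluorescence Ex 365/Em 440; AC50 from a titration from 0.6 nM upwards.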

Setting [16] is: measured here: cell count channel max response.
[17] abbreviates: measured here: lipid channel max response.

Inconclusive results are not listed. Activity calls are given as the source filed them. Unless noted, calls come from the whole dose curve; as a rule, active = well fitted curve in either direction with a large enough effect (not every such curve was filed as active); inconclusive = small, poorly fitted or top-dose-only effect, or another doubt; inactive = flat fitted curve, though single readings scatter.

Chain of Cytochrome P450 1A2 (Homo sapiens) (P05177 whole entry, looked up): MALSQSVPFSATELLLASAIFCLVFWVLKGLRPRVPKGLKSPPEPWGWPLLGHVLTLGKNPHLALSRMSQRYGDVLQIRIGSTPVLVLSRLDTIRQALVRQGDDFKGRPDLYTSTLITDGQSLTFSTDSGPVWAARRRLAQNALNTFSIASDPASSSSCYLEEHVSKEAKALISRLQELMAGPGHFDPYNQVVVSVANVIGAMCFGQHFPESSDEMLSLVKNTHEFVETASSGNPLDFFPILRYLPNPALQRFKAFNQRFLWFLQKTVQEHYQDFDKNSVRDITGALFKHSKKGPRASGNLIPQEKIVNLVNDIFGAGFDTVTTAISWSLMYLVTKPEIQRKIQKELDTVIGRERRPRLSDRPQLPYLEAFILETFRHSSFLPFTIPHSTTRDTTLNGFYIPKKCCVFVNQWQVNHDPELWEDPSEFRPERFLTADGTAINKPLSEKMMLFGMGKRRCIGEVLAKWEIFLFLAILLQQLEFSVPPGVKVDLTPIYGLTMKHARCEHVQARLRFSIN
Chain of Glucocorticoid receptor (Homo sapiens) (P04150 whole entry, looked up): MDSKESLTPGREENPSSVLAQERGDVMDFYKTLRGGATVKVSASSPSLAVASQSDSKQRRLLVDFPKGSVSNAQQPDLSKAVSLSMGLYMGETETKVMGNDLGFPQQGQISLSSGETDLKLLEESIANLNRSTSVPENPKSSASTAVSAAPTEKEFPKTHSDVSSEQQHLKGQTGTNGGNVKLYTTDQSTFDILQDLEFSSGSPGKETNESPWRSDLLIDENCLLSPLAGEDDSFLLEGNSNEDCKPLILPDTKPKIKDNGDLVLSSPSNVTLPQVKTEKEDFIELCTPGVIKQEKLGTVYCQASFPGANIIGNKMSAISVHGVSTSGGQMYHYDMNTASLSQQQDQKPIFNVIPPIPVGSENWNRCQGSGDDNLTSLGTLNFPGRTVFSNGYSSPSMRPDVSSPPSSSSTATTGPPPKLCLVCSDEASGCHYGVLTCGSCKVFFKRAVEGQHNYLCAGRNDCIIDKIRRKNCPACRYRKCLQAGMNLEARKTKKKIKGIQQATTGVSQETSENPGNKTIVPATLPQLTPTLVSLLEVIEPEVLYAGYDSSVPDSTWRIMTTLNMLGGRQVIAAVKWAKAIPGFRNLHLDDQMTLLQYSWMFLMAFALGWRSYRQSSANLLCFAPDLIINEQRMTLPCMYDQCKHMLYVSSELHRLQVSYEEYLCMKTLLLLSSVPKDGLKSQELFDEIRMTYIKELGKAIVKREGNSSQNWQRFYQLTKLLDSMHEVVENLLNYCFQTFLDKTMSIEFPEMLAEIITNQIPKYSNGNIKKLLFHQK
Chain of Cytochrome P450 3A4 (Homo sapiens) (P08684 whole entry, looked up): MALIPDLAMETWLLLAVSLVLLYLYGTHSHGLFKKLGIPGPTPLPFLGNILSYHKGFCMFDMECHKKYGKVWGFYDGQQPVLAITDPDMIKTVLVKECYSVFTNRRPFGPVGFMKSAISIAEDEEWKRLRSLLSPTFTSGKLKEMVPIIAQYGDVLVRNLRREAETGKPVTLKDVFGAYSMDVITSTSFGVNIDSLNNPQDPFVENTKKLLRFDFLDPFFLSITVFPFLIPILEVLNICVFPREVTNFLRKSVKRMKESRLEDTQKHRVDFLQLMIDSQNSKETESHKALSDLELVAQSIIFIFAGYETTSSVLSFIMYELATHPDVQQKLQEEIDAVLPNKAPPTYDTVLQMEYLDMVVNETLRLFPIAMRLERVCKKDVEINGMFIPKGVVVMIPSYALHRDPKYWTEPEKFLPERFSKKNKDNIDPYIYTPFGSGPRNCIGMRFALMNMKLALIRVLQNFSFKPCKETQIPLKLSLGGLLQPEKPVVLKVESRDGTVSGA
Chain of Lysosomal acid glucosylceramidase (Homo sapiens) (P04062 whole entry, looked up): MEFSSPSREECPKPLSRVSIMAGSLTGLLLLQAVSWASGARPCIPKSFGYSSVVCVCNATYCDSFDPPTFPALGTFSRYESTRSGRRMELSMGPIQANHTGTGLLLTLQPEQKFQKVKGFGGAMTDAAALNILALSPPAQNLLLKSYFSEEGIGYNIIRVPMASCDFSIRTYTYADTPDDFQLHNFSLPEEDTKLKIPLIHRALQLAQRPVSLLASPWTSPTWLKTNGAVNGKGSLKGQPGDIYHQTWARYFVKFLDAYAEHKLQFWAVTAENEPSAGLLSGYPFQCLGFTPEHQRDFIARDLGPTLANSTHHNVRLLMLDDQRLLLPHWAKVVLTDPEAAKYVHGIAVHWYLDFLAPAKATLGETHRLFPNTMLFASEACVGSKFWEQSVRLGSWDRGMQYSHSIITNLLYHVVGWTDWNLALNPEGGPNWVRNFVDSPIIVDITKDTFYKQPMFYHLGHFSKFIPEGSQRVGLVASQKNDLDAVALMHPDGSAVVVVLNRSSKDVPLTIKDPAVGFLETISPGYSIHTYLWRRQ

Take `CN(C)C(=O)c1ccc(-c2cncnc2NCc2cccs2)cc1`: the activity change, negative = inhibition in [1] is 8.21% (inactive); in test [3], 6.04% (inactive); in test [12], 6.52% (inactive). The Potency in [2] was 20 µM (active); in [5], > 46 µM (inactive); in test [6] it was > 46 µM (inactive); in [9], 3.16 µM (active). Further, the activity, negative = inhibition in [4] was 17.8% (inactive). Further, the Potency entry in [7], in test [8], in [10] and in test [13] was “inactive” each time. The compound was called inactive in [11] and in test [14]. The values for the max response in test [12] (setting [16]) and in [12] (setting [17]) were 22.2% and 27.8%, respectively.

In the case of `Cc1cnc(CNc2nc(-c3ccc(N(C)C)cc3)nc3ccccc23)cn1`, the activity change, negative = inhibition in [1] is -17% (inactive); in test [12] it was 11.9% (inactive). In addition, the Potency was 3.16 µM (active) in test [2], > 46 µM (inactive) in [5], > 46 µM (inactive) in [6] and 5.01 µM (active) in [9]. For the same compound, in [4], the activity, negative = inhibition is 7.71% (inactive). The Potency entry in [7], in test [8] and in [10] was “inactive” each time. For the same compound, the max response was determined as 13.6% in test [12] (setting [16]) and 26% in [12] (setting [17]). Besides, the result in [14] was inactive.

For `COc1ccc(C(=O)N2CCC3(CCCN(C(c4ccccc4)c4ccccc4)C3)CC2)cc1`, the Potency was > 11.4 µM (inactive) in test [15] and > 46 µM (inactive) in [6]. Moreover, the activity, negative = inhibition in [4] was 18.3% (inactive). Further, the Potency entry in test [7] was “inactive”. In addition, the activity change, negative = inhibition in [12] was -5.74% (inactive). For the same compound, the max response in test [12] (setting [16]) is 2.37%; in test [12] (setting [17]), -2.89%. Besides, the result in [14] was inactive.

With `O=C(c1csnn1)N1CCC2(CCN(Cc3ccccc3)CC2)CC1`, the activity change, negative = inhibition in test [1] was 13.9% (inactive); in [12] it was -4.6% (inactive). Also, the Potency entry in [2], in test [7] and in [8] was “inactive” throughout. Also, the activity, negative = inhibition in [4] is -0.255% (inactive). The Potency in test [6] was > 46 µM (inactive). Also, the max response in test [12] (setting [16]) was found to be 4.52%; in test [12] (setting [17]), 1.17%. The outcome in test [14] was inactive.

For the compound `CC(=O)N1CCC[C@@]2(CCN(Cc3nccs3)C2)C1`, the figures for the activity change, negative = inhibition in [1], in test [3] and in test [12] were 1.66% (inactive), 8.54% (inactive) and 6.81% (inactive), respectively. The Potency result in test [2], in test [7] and in test [10] was “inactive” each time. For the same compound, the activity, negative = inhibition in test [4] is 4.24% (inactive). Moreover, the Potency in test [6] is > 46 µM (inactive). In addition, the max response in test [12] (setting [16]) amounted to 16.2%; in test [12] (setting [17]), 26.9%. For the same compound, in [14], the result was inactive.

Turning to `COc1ccccc1CNc1ncnc2ccc(-c3c(C)noc3C)cc12`, the figures for the Potency in [15], in test [5] and in test [6] were > 11.4 µM (inactive), > 46 µM (inactive) and > 46 µM (inactive), respectively. Moreover, the Potency entry in test [7] and in test [10] was “inactive” in each case. For the same compound, the call in [11] and in [14] was inactive. The activity change, negative = inhibition in [12] was -5.34% (inactive). Also, the max response in [12] (setting [16]) is -3.01%; in [12] (setting [17]) it was -7.6%.

For `CNc1nc(-c2ccccc2C(F)(F)F)nc2ccccc12`, the activity change, negative = inhibition was -1.48% (inactive) in [1], 5.59% (inactive) in [3] and 5.47% (inactive) in [12]. In addition, the Potency is 0.251 µM (active) in [2], > 46 µM (inactive) in test [5] and > 46 µM (inactive) in test [6]. Also, the activity, negative = inhibition in test [4] was 3.95% (inactive). The Potency entry in test [7] and in test [8] was “inactive” throughout. Also, the call in [11] and in test [14] was inactive. The max response was 10% in test [12] (setting [16]) and 19.8% in [12] (setting [17]).

The values above are taken from PubChem BioAssay (NCATS).
